Screens: PubChem BioAssay, National Center for Advancing Translational Sciences (NCATS)
D3 antag: D3 dopamine receptor (human) antagonism | P35462 | D3R cells, DiscoveRx beta-arrestin luminescence, antagonist mode; stronger effect = lower value | max response, negative = inhibition, % | AID 652054 | 2.5% of 360,000 active; in the data active means max response below about -50%; inconclusive means no clear call, values can overlap the other calls; further: on the % scale 0 is the no-effect control and ±100 the full control effect
Target sequence (P35462 whole entry, looked up): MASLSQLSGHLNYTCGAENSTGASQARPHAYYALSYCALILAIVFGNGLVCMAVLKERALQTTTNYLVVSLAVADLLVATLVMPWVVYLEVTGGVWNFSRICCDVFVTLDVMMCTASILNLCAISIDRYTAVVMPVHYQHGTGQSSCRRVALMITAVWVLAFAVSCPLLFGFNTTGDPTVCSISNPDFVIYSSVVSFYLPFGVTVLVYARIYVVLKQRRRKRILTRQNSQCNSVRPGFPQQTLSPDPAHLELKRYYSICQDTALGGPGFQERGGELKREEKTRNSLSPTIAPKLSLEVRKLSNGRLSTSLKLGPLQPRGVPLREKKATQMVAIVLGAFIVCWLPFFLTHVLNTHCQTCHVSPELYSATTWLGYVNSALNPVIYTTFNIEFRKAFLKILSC
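Cells expressing the human receptor were seeded at 1500 cells/well, incubated overnight at 37 degrees C in 5% CO2, then exposed to library compounds with dopamine controls for 90 minutes at 37 degrees C before luminescent detection.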
TRPML1 inh: human mucolipin-1 channel inhibition. Q9GZU1. TRPML1-inducible cells, Ca2+ dye fluorescence, FDSS; stronger effect = lower value; inhibition of EC80 agonist-evoked calcium signal. activity change, negative = inhibition, % (no concentration beside the values). AID 624415. 0.02% of 390,000 active; in the data active means activity change below about -50%; inconclusive means between about -30% and that limit;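 further: stimulus is agonist 54-4 at its EC80 concentration; on the % scale 0 is the no-effect control and ±100 the full control effect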
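Tet-induced TRPML1-DL cells loaded with Ca8 no-wash calcium dye were read kinetically on FDSS. Compound addition was followed by EC80 agonist 54-4 (4 uM final); inhibition was read over 110 s.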
DRD3 agonist: activates the human D3 dopamine receptor | P35462 | D3R DiscoveRx beta-arrestin cells, luminescence, 90 min | max activation, % | 0.58% of 410,000 active | AID 652048; in the data active means max activation above about 30%; further: 0% is about no effect
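Agonist-mode cell screen: cells plated at 1500/well and incubated overnight at 37 °C, then exposed to library compounds for 90 min at 37 °C. Detection reagent was added for 30–60 min at room temperature, and luminescence was read.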
TRPML1 ag: activates the human TRPML1 channel. Q9GZU1. TRPML1-expressing cells, Ca2+ dye fluorescence, FDSS. activation, % (no concentration beside the values). 0.12% of 410,000 active; in the data active means activation above about 50%; inconclusive means mostly about 30% to 49%; further: 0% is about no effect
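Calcium fluorescence on an FDSS kinetic reader gave the read-out. Tet-induced TRPML1-DL cells were plated overnight, dye-loaded (Ca8 with quencher, 45-90 min, room temperature, dark), then read 110 s after compound addition, and again 110 s after 4uM final 54-4 (EC80).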
Starred values were filed as active, the others as inactive; ? = inconclusive; . = no result shown; ! = not confirmed by another sample. A selection: hits, their analogues and other compounds. The true share with any hit is near 2.9%.

SMILES | D3 antag | TRPML1 inh | DRD3 agonist | TRPML1 ag
O=C(C[n+]1cccc(C(=O)Nc2ccccc2)c1)c1ccc(Cl)cc1 | ? | . | -4 | 0
COc1cccc(CNc2nc3cc(-c4ccc(OC)c(OC)c4)sc3c(=O)n2C)c1 | 39 | . | 40* | -1
C=CCc1ccccc1OCCNCc1ccccc1 | -88* | -11 | -14 | 1
O=C(NC1CCN(Cc2ccccc2)CC1)c1cccc(NS(=O)(=O)c2ccc(Br)cc2)c1 | -109* | -4 | -27 | 0
O=C(CN1CCCC1)NC(c1ccccc1)c1ccccc1 | -8 | 4 | -5 | -1
C=C1C=CS(=O)(=O)N(C(C)C(=O)OC)C1 (configuration not stated) | . | -1 | . | 0
COC(=O)C1CCN(Cc2cc(=O)oc3cc(C)c(Cl)cc23)CC1 | 4 | 41 | 95* | -1
CCOC(=O)c1cccc(NC(=O)c2cc3ccccn3n2)c1 | . | -26 | 1 | -1
O=C(Nc1ccc(F)cc1)NC1CCN(Cc2ccccc2)CC1 | -28 | 3 | 3 | 1
Nc1cccc(NC(=O)c2cccs2)c1 | 18 | -4 | 1 | 0
COc1cccc(NC(=O)CSc2nnc3[nH]c(=O)cc(-c4ccccc4)n23)c1 | . | 1 | -13 | 0
Cc1ccc(N2CC(NC(=O)C3CC3)CC2=O)cc1C (configuration not stated) | . | 13 | 0 | -1
COc1ccc(-c2sc(N)nc2-c2ccccc2)cc1 | . | . | . | 0
O=[N+]([O-])c1ccc(N=Nc2ncc[nH]2)cc1 | -111* | 19 | -15 | 2
CCSc1nc2c([nH]c3ccccc32)c(=O)n1-c1ccc(OC)cc1 | . | 22 | -3 | 1
CN(N=O)C(=O)N[C@@H]1[C@@H](O)[C@H](O)[C@@H](CO)O[C@@H]1O | . | . | 2 | .
Brc1ccccc1OCCNCc1ccccc1 | -71* | -6 | 4 | 2
COc1ccc(-n2cc(C(=O)N(CCN(C)C)Cc3ccccc3)c3ccccc3c2=O)cc1 | . | -6 | -12 | 0
NC(=O)c1ccc[n+]([C@@H]2O[C@H](COP(=O)([O-])OP(=O)(O)OC[C@H]3O[C@@H](n4cnc5c(N)ncnc54)[C@H](O)[C@@H]3O)[C@@H](O)[C@H]2O)c1 | . | . | 8 | .
CCc1[nH]nc2c1C(c1ccsc1)C(C#N)=C(N)O2 (configuration not stated) | -11 | -2 | -1 | 0
Cc1ccc(S(=O)(=O)N2CCOCC2)cc1NC(=O)CNCc1ccc(Cl)cc1Cl | 7 | 10 | 0 | -1
Cc1ccc(S(=O)(=O)N2CCOCC2)cc1NC(=O)CNCc1cccnc1 | 21 | -8 | 80* | -1
COc1cccc(CC2(CO)CCCN(C/C=C/c3ccccc3OC)C2)c1 (configuration not stated) | -82* | 27 | -5 | 0
COc1cc(C)ccc1OCCSc1nc2ccc(NC(=O)c3cccs3)cc2s1 | . | -9 | 12 | -1
COc1cc(OC)c(CN2CCN(c3ccc(F)cc3)CC2)cc1Br | -74* | 1 | -12 | -1
SMILES | D3 antag | TRPML1 inh | DRD3 agonist | TRPML1 ag
COc1ccc(CN2CCN(Cc3ccccc3)C(CCO)C2)cc1OC (configuration not stated) | -72* | 13 | -21 | 0
CCSc1nnc(NC(=O)C2CCN(C(=O)c3ccco3)CC2)s1 | . | . | . | -1
CC1CCCN(Cc2cccc(Oc3ccccc3)c2)C1 (configuration not stated) | ? | 8 | -22 | 1
COc1ccc(C(CNC(=O)C(C)(C)Oc2ccc(Cl)cc2)N2CCOCC2)cc1 (configuration not stated) | -75* | 13 | -28 | 1
O=S1(=O)CCOC[C@H](Cc2ccccc2)N1Cc1ccc(F)cc1 | -4 | 15 | 4 | 1
CC1CC1C(=O)OCC(=O)NC(=O)c1ccc(C(C)(C)C)cc1 (configuration not stated) | 19 | -5 | 39* | 0
CC(O)CNCCNCc1c(OCc2ccccc2)ccc2ccccc12 (configuration not stated) | ? | 2 | -32 | 0
CCOc1cccc(OCCCCN2CCCCC2)c1 | -66* | -2 | -13 | 0
c1ccc(-c2noc(CN3CCN(c4cnccn4)CC3)n2)cc1 | 1 | -4 | 12 | 1
Cc1ccc(C2(c3ccc(C)cc3)CC2C(=O)Nc2ccc([N+](=O)[O-])cc2O)cc1 (configuration not stated) | -66* | -4 | -5 | 0
CC(=O)N1CCc2c(sc3c2c(=O)n(-c2ccccc2Cl)c(=O)n3C)C1 | . | 3 | 31* | 0
O=S(=O)(Nc1nc(-c2sccc2Cl)cs1)c1cc(Cl)ccc1Cl | -86* | -3 | -11 | 1
Cc1cc(Br)ccc1OCCNCc1ccccc1 | -70* | -5 | -10 | 1
O=C(CSc1nnc(Cc2cccs2)n1C1CCCCC1)N1CCN(C(=O)c2ccco2)CC1 | -62* | -6 | -8 | 2
COc1ccc2c(CN3CCN(Cc4ccccc4)CC3)cc(=O)oc2c1 | -68* | -13 | -20 | -1
NS(=O)(=O)c1ccc(N/N=C/c2ccc(C(=O)O)cc2)c([N+](=O)[O-])c1 | -51* | -7 | 0 | 0
O=C(c1cc2ccccc2o1)N1CCN(CCOc2ccccc2)CC1 | 25 | 5 | 58* | 0
COc1ccc(OCCN2CCC(C(=O)NC(c3ccsc3)c3ccccc3C)CC2)cc1 (configuration not stated) | -12 | -23 | -10 | 1
CCn1c(SC(C)C(=O)NCc2ccco2)nnc1-c1ccccc1 (configuration not stated) | . | . | . | -1
COc1cccc(N2CCN(C(=O)c3ccc(CS(=O)c4cccc(Cl)c4)o3)CC2)c1 (configuration not stated) | . | 7 | -3 | 0
O.O=C([O-])CC([S-])C(=O)[O-].[Au+].[Na+].[Na+] (configuration not stated) | . | . | -17 | .
N#Cc1c(-c2ccccc2)ccn(Cc2cccc(Cl)c2)c1=O | 11 | 9 | -8 | 1
Cc1cccc(CS(=O)(=O)c2ncc(Cl)c(C(=O)Nc3c(C)cccc3C)n2)c1 | -100* | -5 | -24 | 1
COc1cc(OC)c(OC)cc1/C=C/c1ccc2ccccc2[n+]1C | . | . | . | -1
N#Cc1ccc(COC(=O)C2CCC(=O)N2)cc1 (configuration not stated) | -52* | -10 | -10 | 0
SMILES | D3 antag | TRPML1 inh | DRD3 agonist | TRPML1 ag
COc1ccc(C(=O)N/N=C(\c2ccccc2)c2ccccn2)cc1 | -56* | -11 | -13 | 1
C=C(C)COc1ccc(-c2[nH]ncc2Oc2cccc(OC)c2)c(O)c1 | -56* | -18 | 1 | 4
O=C(c1cnc2sccn2c1=O)N1CCCc2ccccc21 | -52* | 13 | -5 | 0
O=C(CN(C(=O)CNS(=O)(=O)c1ccccc1)C1CCCC1)NCC1CCCO1 (configuration not stated) | -53* | 20 | 2 | -1
COc1ccc(C(=O)Nc2ccc(-c3nc4ncccc4o3)cc2C)cc1Br | . | 14 | 7 | 1
Cc1cc(C(=O)CSc2nc(N)cc(=O)[nH]2)c(C)n1CCc1ccc(F)cc1 | 9 | 18 | 4 | 0
CCN(CC)c1cc(C)c2cc(NC(=O)/C=C/c3cc(OC)c(OC)c(OC)c3)ccc2n1 | . | -1 | -13 | 0
Cc1ccc(CN2CC(N3CCN(C)CC3)CS2(=O)=O)cc1 (configuration not stated) | -68* | . | -3 | 0
